The values that follow come from ChEMBL document CHEMBL3988442, “University of Dundee, Small-Polar-MMV Screening Library” (2021).

Test [1] has as its target T1, Aspartate--tRNA(Asp/Asn) ligase (Mycobacterium tuberculosis (strain ATCC 25618 / H37Rv)) (UniProt P9WFW3). Note: in the data most compounds retested in dose-response had high values.
T1 sequence (whole entry): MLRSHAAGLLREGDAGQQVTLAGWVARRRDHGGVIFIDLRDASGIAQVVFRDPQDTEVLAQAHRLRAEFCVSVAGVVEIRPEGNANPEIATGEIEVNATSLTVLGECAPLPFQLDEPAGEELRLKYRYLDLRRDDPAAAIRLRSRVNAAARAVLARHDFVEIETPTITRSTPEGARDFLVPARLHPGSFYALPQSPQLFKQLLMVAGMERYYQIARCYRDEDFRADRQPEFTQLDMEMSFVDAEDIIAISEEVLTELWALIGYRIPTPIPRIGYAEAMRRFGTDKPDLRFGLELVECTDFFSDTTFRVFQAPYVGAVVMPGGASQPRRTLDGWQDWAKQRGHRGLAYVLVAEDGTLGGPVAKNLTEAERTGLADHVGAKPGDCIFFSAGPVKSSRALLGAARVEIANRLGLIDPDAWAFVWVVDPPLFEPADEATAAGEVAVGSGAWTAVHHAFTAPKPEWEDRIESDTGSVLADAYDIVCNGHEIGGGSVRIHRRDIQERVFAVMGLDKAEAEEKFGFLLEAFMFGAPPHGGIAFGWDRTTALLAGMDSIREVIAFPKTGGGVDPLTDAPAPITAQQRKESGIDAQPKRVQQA
Description: Assay for Asp RNA synthetase-1 from Mycobacterium tuberculosis. It counts as functional. On the set-up: scale not given: direction of the effect not stated beside the values. Particulars: 30 µM.

The target in test [2] is Shiga toxin 2 (Escherichia coli O157:H7) (UniProt P09385+P09386). The test is described as follows: E. coli 0.157:H7 Shiga Toxin SOP - stx2 screening assay. Format: functional. On the set-up: scale not given: direction of the effect not stated beside the values. Particulars: 30 µM.

For `CSCC(C)(O)CNC(=O)c1cc(Br)ccc1Cl` (centres undefined), the Percent Effect in test [1] is -0.23%; in test [2] it was -13.2%.
The corresponding values for `O=C(C1CC=CC1)N1CCc2c(COCc3ccncc3)cncc2C1` are -3.81% and -51.1%.
On to `COc1c(C2CCCN2Cc2cc(C)no2)c(C)nn1C` (centres undefined), for which the Percent Effect stood at 3.61% in test [1] and 18.1% in test [2].
For `CC(C)C(NC(=O)NCCNc1ccccn1)c1cccs1` (centres undefined), in that order: 7.74% and 3.04%.
For the molecule `Cc1cccnc1CN(C)CC1(O)CCCN(CC2CCCCC2)C1=O` (centres undefined), the Percent Effect in test [1] is -0.871%; in test [2], 2.24%.
For `COc1c(CNCc2ccc(N(C)C)nc2)c(C(C)C)nn1C`, in that order: 0.0333% and 14%.
The corresponding values for `CCS(=O)(=O)N1CCOC2(CCCN(c3ccc(C)nn3)C2)C1` (centres undefined) are 3.41% and -15.9%.
For `Cc1nc(CCCNC(=O)C2CC(=O)N(C3CC3)C2)sc1C` (centres undefined), the results for the Percent Effect in test [1] and in test [2] were 3.67% and -28.3%, respectively.
The corresponding values for `Cn1ccnc1-c1cccc(NC(=O)NCCN2CCOCC2)c1` are 4.54% and -60.9%.
As for `Cc1ccc2c(c1)CN(C(=O)C1CCCCC1)C(CN(C)C)CO2` (centres undefined), the Percent Effect turned out to be 1.26% in test [1] and 2.56% in test [2].
On to `CCn1ccnc1CN1C[C@@H](CN2CCCC2)[C@@H](CO)C1`, for which the Percent Effect in test [1] is -3.33%; in test [2] it was 6.48%.
The corresponding values for `CC(C)c1noc(C(C)N2CCN(CCN3CCCC3=O)CC2)n1` (centres undefined) are 1.45% and 17.6%.
The corresponding values for `c1ccc(-c2nc(CN3CCCC(Cn4cncn4)C3)no2)cc1` (centres undefined) are -9.3% and 7.88%.
`COc1cc(NC(=O)c2cc(C)sc2C)c(C(=O)N(C)C)cc1OC`: the Percent Effect in test [1] was 7.46%; in test [2], -44.2%.
For `Cc1nc(C)n(CC2CCCN(CCc3ccccn3)C2)n1` (centres undefined), in that order: -0.8% and -46.3%.
The corresponding values for `COc1ccc(C2=CCN(C(=O)CN(C)CC(C)C#N)CC2)cc1` (centres undefined) are -3.34% and -65.5%.
The corresponding values for `Clc1snnc1CN1CCCCC1Cn1cncn1` (centres undefined) are -1.89% and -12%.
Take `O=C(c1cccc2c1OCO2)N1CCCC1c1noc(C2CC2)n1` (centres undefined): the Percent Effect was -11.7% in test [1] and -15.1% in test [2].
Take `CC(C)(CNC(=O)NCCOc1cccc(F)c1)C(N)=O`: the Percent Effect in test [1] was -1.21%; in test [2], 28.8%.
For the molecule `CC(=O)N1CCC[C@H]1C(=O)NCCOc1cccc(Cl)c1`, the Percent Effect was 1.97% in test [1] and -31.3% in test [2].
With `COc1cc(CN(C)C(=O)NCCC2CCCO2)ccc1SC` (centres undefined), the figures for the Percent Effect in test [1] and in test [2] were -3.98% and -6.71%, respectively.
The corresponding values for `CCc1nccn1C1CCCN(C(=O)c2cn3cccnc3n2)C1` (centres undefined) are -1.08% and 5.72%.
Turning to `COc1cccc(CNCc2c(C(C)C)nn(C)c2N(C)C)c1OC`, the figures for the Percent Effect in test [1] and in test [2] were -3.61% and 31.1%, respectively.
In the case of `COc1ccc(OCCCNC(=O)NCc2csc(C)n2)cc1`, the Percent Effect in test [1] is -1.75%; in test [2] it was -17%.
With `COc1ccc(CNC(=O)NCC2CCOC2)c(C(F)(F)F)c1` (centres undefined), the figures for the Percent Effect in test [1] and in test [2] were -4.04% and -3.72%, respectively.
For `Cc1ccc(CC(=O)N2CC[C@@H]3CN(CCN(C)C)CCO[C@@H]3C2)cc1`, in that order: 6.89% and -3.9%.
For `O=C(Cn1cc(I)cn1)N1CCCC1`, in that order: -4.62% and -0.574%.
For `O=C(CCc1ccccc1)N1CCn2cc(CN3CCCC3)nc2C1`, the Percent Effect is 0.131% in test [1] and -15.9% in test [2].
For `Cc1cc(CN(C)C(=O)c2cccc(N3CCCC3=O)c2)no1`, in that order: 4.48% and -12.4%.
For `Cc1ccc(CC(=O)NCCCNS(C)(=O)=O)cc1`, in that order: 2.46% and -16.3%.
The corresponding values for `CCCc1n[nH]c(C2CN(C(=O)c3ccco3)CCO2)n1` (centres undefined) are -0.955% and 8.05%.
Regarding `COC[C@@H]1CC[C@H]2[C@H](CCN2S(=O)(=O)c2ccc(F)cc2)O1`, the figures for the Percent Effect in test [1] and in test [2] were 8.74% and -4.21%, respectively.
The corresponding values for `COc1ccc(OCc2nc(C(=O)N3CC[C@H](O)[C@@H](O)C3)co2)cc1` are -0.903% and 8.98%.
For `O=C(NCCNC(=O)N1CCC(c2ccccc2)C1)C1CC1` (centres undefined), in that order: -0.747% and -19.2%.
For `CN(Cc1cccnc1)CC1CCCN1c1cccnn1` (centres undefined), in that order: 1.15% and 6%.
For the molecule `CCc1nc(CN2CCCN(C(=O)c3cnc[nH]3)CC2)cs1`, the results for the Percent Effect in test [1] and in test [2] were -2.77% and -5.89%, respectively.
The corresponding values for `O=C(NC(CO)CO)c1coc(COc2cccc(F)c2)n1` are -1.14% and -3.72%.
In the case of `CC(O)CNC(=O)NCc1cccnc1OC1CCCC1` (centres undefined), the Percent Effect in test [1] is -4.34%; in test [2], -12.4%.
The corresponding values for `CC(C)Cc1cc(NC(=O)c2ccc[nH]2)n(C)n1` are -0.121% and 7.24%.
The corresponding values for `CC(C)C(=O)N1CCN(C(=O)c2cscn2)[C@H]2CS(=O)(=O)C[C@H]21` are -8.33% and -5.71%.
For `CCC(=O)N1CCCC1c1nccnc1Nc1ncccn1` (centres undefined), in that order: 1.12% and 2.75%.
For `Cc1cc(C)n(C2CCCN(C(=O)c3ccc(NC4CC4)nc3)C2)n1` (centres undefined), the results for the Percent Effect in test [1] and in test [2] were -1.9% and 27%, respectively.
The corresponding values for `COc1ccc(CN2C[C@@H]3CCCO[C@@H]3[C@H](NS(C)(=O)=O)C2)cc1` are 5.42% and -24%.
The corresponding values for `CN(C)c1cc2c(nn1)CCN(C(=O)Cc1noc3ccccc13)C2` are 0.589% and -8.79%.
The corresponding values for `O=C1NCC2(CCCN(Cc3ccccc3F)C2)Oc2ccccc21` (centres undefined) are -5.17% and -17.2%.
Consider `CN(Cc1nccn1CC(F)(F)F)C(=O)c1ccc(F)cc1F`, for which the Percent Effect in test [1] was determined as 1.98%; in test [2] it was 9.03%.
For `O=C(C[C@@H]1COC[C@H]2CN(Cc3ccc(F)cc3)C[C@@H]12)N1CCOCC1`, in that order: 2.03% and -38.2%.
